Experimental data: PubChem BioAssay AID1347426 (Functional Genomics Laboratory (NCATS/FGL), 2020)
The campaign covered roughly 31,000 sequences. About 1,400 (4.5%) were called active. This is one part of a sample in which actives are shown more often than they occur. Unmarked numbers belong to inactive results.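 Rule for the calls: active = median seed-adjusted z-score above 1 or below -1; inactive = the rest.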

Test: Novel Modifiers of Survival Motor Neuron (SMN) Protein: Gene Identification via Genome-wide siRNA Screen;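 note: luminescence tracks full-length SMN protein made from the SMN2 reporter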
Settings: HEK293T SMN2-luciferase reporter, siRNA knockdown, 72 h; actives lie on both sides
How it was run: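 Genome-wide siRNA screen (10418 genes, 3 siRNAs each, 1 pmol per well) by reverse transfection in HEK293T cells stably carrying an SMN2-luciferase reporter; luminescence after 72 hours, normalized to negative-control siRNA, log10-transformed, MAD-scored.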

Row | Sequence | median seed-adjusted z-score
1 | GGACGAUGCUGAUACGGUATT against NOP2 | 1.15 (active)
2 | GGACGAAGGACGUGCUGUUTT against SHC2 | -0.207
3 | CAAAGACCCUUUAUUCGAATT against BTBD10 | 0.695
4 | GCAAUUCCCAAGAUCCUUATT against LAMB1 | 1.07 (active)
5 | CCUUCAAGGUCAACGUGUATT against KCNH3 | -0.509
6 | GGCUGUACUUCGUCAUGGATT against PRKCA | -0.249
7 | GGAACUUACUACAACUCCATT against TMPRSS6 | 1.29 (active)
8 | AGAGCAAGCGGAAAAGGGATT against HAND1 | 0.161
9 | GCAUAAAACUGAAGGUGGATT against PTPRN | -0.272
10 | GGACACCACAGUACCUAAATT against IL22RA1 | -1.14 (active)
11 | ACAUAUAGGUAUCGACCAATT against PRICKLE2 | -1.12 (active)
12 | GGGCGAGUAUGACCGAUCATT against CTRL | 0.0758
13 | GAGAGGUACCAGACCAUGATT against POLM | -1.55 (active)
14 | GCCUUCUACACUUACAUGATT against EVX1 | 1 (active)
15 | GGUGAAGGUAGAUCAAAGATT against EIF2AK2 | 0.419
16 | AGCCUAUGAUUUUCCUGAATT against PTF1A | 0.482
17 | GAAGAUAUGCAACAGCCUATT against UNC5B | -0.0207
18 | GGUUCGGCAUGAGUGUGAATT against ZNF187 | 0.419
19 | CGGCAACUUCAAUAACAGUTT against LPHN1 | -1.03 (active)
20 | GCCCGUCUGCAGUACCUAATT against ADAP2 | -1.1 (active)
21 | GGGAUGAUUCAGACAAACATT against ZC3HAV1 | 0.522
22 | CUGAUUCAAGAGAAGAUUATT against SMARCAL1 | -0.145
23 | AGCUACAAUUUGAAAGAGATT against RNF144A | -0.185
24 | AGGAGUCCCUAAUGCUACATT against TRIM74 | 0.0932
25 | GGAAGAACCAGAGUGUGAATT against C1RL | -0.148
26 | AGGGCUAUCUGGUAUCUGUTT against SNRPF | -2.66 (active)
27 | UCUGGCUUAUUAUAACUAUTT against ACOT2 | 0.578

Row | Sequence | median seed-adjusted z-score
28 | GUCUUAGAAUGAGUAGCAATT against KCNMA1 | 0
29 | CCAACAUGCUAAUCACCUATT against MAP3K12 | -0.6
30 | CCAUCUUCACUGACGAGCATT against GSC | 0.17
31 | UCAGUAUCUUGGUCCUGUATT against CALCB | 0
32 | GGAAUGCAAUUCUCAGAGATT against LCN2 | 0.123
33 | GCAUGUACCAGGUUCAGUATT against LRFN1 | 0.605
34 | GUUCAAUACUUGAACACGATT against FFAR2 | 0.146
35 | GAGGAUUACUAAUUGAUCUTT against CHM | 0.743
36 | GAAUGUAUCAGCUACCGAUTT against HYAL4 | -0.236
37 | GCACGACUUUGUACUCAGATT against HES5 | -0.00853
38 | GCAUCGAAUUUGCAGAACATT against PNN | 1.29 (active)
39 | AGAAAGCUUUGGGCAAAUATT against EEF1B2 | 0.388
40 | GGCAAACGAGUGUGCUUCATT against FAM47B | -0.0631
41 | CACUCAACAUUACAGAUUUTT against ZNF514 | 0.125
42 | GACGUGGAGUUGAUAAAGATT against DSC3 | 0.18
43 | AGACCCAGCUAGAUUCUGATT against GPR152 | -0.9
44 | CAACCCAGCCCAUCCCAAATT against PDK2 | -0.481
45 | GUUUGAUGGUGAUAAGAAATT against PGD | -1.55 (active)
46 | CUGGAUAAGUGUUUCGAAATT against AP3S2 | 0.521
47 | GGUCUAGCCUUGAUCAGAATT against SHROOM3 | 0.779
48 | GCAAGUCGUCUAUUCAGAATT against RRAGD | 0.313
49 | AGAUCUUCGCAAAUACUGUTT against KRT18 | 0.558
50 | GAAAGUCCAGAUGAGGAUATT against KLF9 | 0.767
51 | GCUACAACUGGAUAAGGAATT against FTSJ1 | 0.0774
52 | GCAAAUUGAUGAACCGGUUTT against CEP135 | -0.2
53 | CACUUAUUCUGGUCCUUCATT against ELOVL3 | 0
54 | GGGUGAUCGAGGACCCAAATT against COL8A1 | -0.848
